High-throughput results deposited in PubChem by The Scripps Research Institute Molecular Screening Center.
MITF primary: MITF inhibitors, primary screen, biochemical, AlphaScreen, human; Microphthalmia-associated transcription factor (Homo sapiens), O75030; AID 1259374, 2018; inhibition, % at 2.6 µM; actives 0.91% (n = 650,000); AlphaScreen MITF homodimerization, bead proximity signal; in the data active = inhibition above about 50%;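 also: 0% = vehicle wells with protein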
TEAD-YAP block: TEAD-YAP interaction inhibition, primary screen, TEAD-YAP interaction inhibitor project, luminescence, HEK-TIYL cells; TEAD-Gal4/YAP UAS-luciferase luminescence; inhibition, % at 9.12 µM; actives 1.4% (n = 640,000); AID 1259422, 2018; in the data active = inhibition above about 32%;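 also: 0% = median of test compound wells and 100% = reference inhibitor wells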
GPR151 ag: activators of human GPR151, primary screen, cell-based, PathHunter beta-arrestin, luminescence; G-protein coupled receptor 151 (Homo sapiens), Q8TDV0; PathHunter beta-arrestin GPR151 cells; activation, % at 11.2 µM; actives 1% (n = 650,000); AID 1508602, 2020; in the data active = activation above about 4.9%;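 also: 0% = median of compound wells and 100% = cells with positive control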
Target sequence (Q8TDV0 whole entry, looked up): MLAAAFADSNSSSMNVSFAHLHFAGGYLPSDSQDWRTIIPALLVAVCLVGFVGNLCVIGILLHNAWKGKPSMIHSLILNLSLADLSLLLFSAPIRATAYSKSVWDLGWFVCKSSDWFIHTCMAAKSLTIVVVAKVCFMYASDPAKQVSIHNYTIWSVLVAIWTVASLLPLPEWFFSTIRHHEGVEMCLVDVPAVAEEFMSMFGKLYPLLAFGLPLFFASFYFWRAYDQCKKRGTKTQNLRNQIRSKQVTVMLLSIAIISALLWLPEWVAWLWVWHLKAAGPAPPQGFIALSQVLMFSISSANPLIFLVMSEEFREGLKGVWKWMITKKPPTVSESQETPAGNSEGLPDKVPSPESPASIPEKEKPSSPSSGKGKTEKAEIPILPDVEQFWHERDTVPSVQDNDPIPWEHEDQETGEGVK
FBW7 activator: FBW7 E3 ligase activators, primary screen, biochemical, AlphaScreen, human; AlphaScreen FBW7–phospho-cyclin E peptide binding, activator screen; normalized activity (activation), % at 26.1 µM; actives 0.13% (n = 650,000); in the data active = normalized activity above about 1.9%;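 also: purified mutant Fbw7 with reduced substrate affinity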
* marks the source's active call; other numbers are inactive results. Only some compounds are listed: those with a hit (about 3.4% of all), similar ones and a draw of the others.

SMILES | MITF primary | TEAD-YAP block | GPR151 ag | FBW7 activator
CC(Oc1cccc(Cl)c1)C(=O)O/N=C(\N)c1ccccn1 (stereo not drawn) | 9 | -36 | -1 | 1
CCOC(=O)CNC(=O)CN1CCN(c2ccc(Cl)cc2)C1=O | 1 | -17 | 1 | 0
Cc1cnc(N2CCOCC2)nc1Nc1ccc(N2CCOCC2)cc1 | 15 | 5 | -1 | 0
O=C(CSc1nc2[nH]ncc2c(=O)n1-c1ccc(Br)cc1)Nc1ccc2c(c1)OCCO2 | 1 | 42* | -2 | 0
Cc1nc(C#N)c(N/N=C/C=C/c2ccccc2)o1 | 10 | -66 | -2 | 0
COc1ccc(-c2csc(NC(=O)c3cc(Cl)ccc3[N+](=O)[O-])n2)cc1C | 19 | 53* | 0 | 0
Cc1ccc(S(=O)(=O)N2CCCCC2CCNC(=O)C(=O)NCc2ccco2)cc1 (stereo not drawn) | -4 | 41* | -1 | 0
CC(=O)c1cccc(NC(=O)COc2ccc3c(C)cc(=O)oc3c2)c1 | 4 | 16 | -1 | 0
O=C1NC(c2cc3c(cc2Cl)OCO3)Nc2ccccc21 (stereo not drawn) | 7 | 51* | 0 | 1
COCc1cc(CN2CCCC2)c(O)c2ncccc12 | 100* | 81* | 1 | -1
O=c1nc(N2CCCCC2)nc(Nc2cccc([N+](=O)[O-])c2)[nH]1 | 7 | -5 | 2 | 0
CCOc1ccc(N/C=C/C(=O)c2ccccc2)c([N+](=O)[O-])c1 | 17 | 60* | -6 | 0
O=C(c1ccc2c(=O)n(-c3ccccc3F)c(=S)[nH]c2c1)N1CCCCC1 | -4 | 33* | -1 | 0
COc1ccc(-c2cc(C(=O)NN)[nH]n2)cc1 | 0 | 62* | -1 | 0
Cc1ccc(NC(=O)COc2c(C)cccc2C)c(Br)c1 | 21 | -17 | -1 | 2.5*
CC1CCN(CCCC(=O)c2ccc(F)cc2)CC1 | 10 | 7 | 0 | 0
CCCOCCOC(=O)c1[nH]c2c(c1C)C(=O)CC(c1cc(OC)ccc1OC)C2 (stereo not drawn) | -8 | 47* | 1 | 0
CSc1ccc(S(=O)(=O)CC(=O)Nc2cccc(C(F)(F)F)c2)c([N+](=O)[O-])c1 | 0 | -4 | 2 | 0
COC(=O)c1ccc(NC(=O)CSc2nnc3c(n2)[nH]c2ccc(C)cc23)cc1 | 6 | 0 | 0 | 0
COc1cc(Nc2nc(-c3ccccc3)nc3nc[nH]c23)cc(OC)c1OC | 5 | 60* | 0 | 0
COCc1c(C(=O)OC)nnn1-c1nonc1N | -4 | 2 | 1 | 0
Cc1cc(NC(=O)NC(=O)c2cccc(Cl)c2)n[nH]1 | 3 | -39 | -4 | 0
CCN(CC)CC(=O)Nc1cccc(OC)c1 | 1 | -1 | 3 | 0
COc1ccc(-n2ncc3c(Nc4cccc5c4CCCC5)ncnc32)cc1 | -4 | 47* | 1 | 0
COc1cc(/C=C2\SC(=Nc3ccccc3OC)NC2=O)ccc1O | 2 | 57* | -2 | 0
SMILES | MITF primary | TEAD-YAP block | GPR151 ag | FBW7 activator
c1cncc(CNc2nc(Nc3ccc(N4CCOCC4)cc3)c3ncn(-c4ccsc4)c3n2)c1 | 9 | 20 | 0 | 0
CCOC(=O)C1=C(C)Nc2nc3ccccc3n2C1c1ccc(F)cc1 (stereo not drawn) | 9 | 2 | 0 | 0
CCOc1ccc(NC(=O)C2=C(C)NC(=O)NC2c2ccccc2Cl)cc1 (stereo not drawn) | -13 | 33* | 1 | 0
Cc1ccc2[nH]c(=O)c3cc(C(=O)N4CCOCC4)sc3c2c1 | 3 | -5 | 0 | 0
CC(C)(C)c1ccc(C(=O)Nc2nnc(SCC(=O)O)s2)cc1 | -8 | 71* | -1 | 0
O=C(Cc1ccc(N2CCC(NCCn3ccnc3)CC2)cc1)NCc1ccccc1 | 5 | 47* | 1 | 0
O=C(ON1C(=O)CCC1=O)c1cc(N2C(=O)c3ccccc3C2=O)ccc1Cl | 4 | -5 | 0 | 0
O=C1c2cc(S(=O)(=O)O)ccc2C(=O)c2c1ccc(Cl)c2[N+](=O)[O-] | 2 | 1 | -3 | 0
CCN1/C(=C/c2ccc3ccccc3[n+]2CC)Sc2ccc(Br)cc21 | 16 | 71* | 1 | -1
CC1(C)N=C(N)N=C(N)N1c1ccc(F)cc1 | 1 | 6 | -1 | 0
COc1ccc(C(=O)[C@@H]2[C@@H](c3cccc(Br)c3)C(C#N)(C#N)[C@H]3C=Cc4ccccc4N23)cc1 | 6 | 64* | 2 | 0
O=C(c1ccc(Oc2ccccc2)cc1)c1coc2ccc(O)cc12 | -4 | 55* | -4 | 0
COc1ccc(/C=N/NC(=O)COc2ccc(C)cc2)cc1O | 7 | -6 | 0 | 0
COc1ccc(C2CC(C(F)(F)F)n3nc(C(=O)Nc4cccc(C(F)(F)F)c4)cc3N2)cc1 (stereo not drawn) | -6 | 0 | 0 | 0
Oc1c(C(Nc2ccccn2)c2cccnc2)cc(Cl)c2cccnc12 (stereo not drawn) | 85* | 58* | 0 | 0
Cc1cc(OCCN2CCCCCC2)ccc1[N+](=O)[O-] | 20 | -4 | -1 | 0
COc1cc(-c2c3cc(O)c(=O)cc-3oc3cc(O)c(O)cc23)cc(Cl)c1OC | 98* | -11 | 0 | 0
CCC(=O)NC(c1ccc([N+](=O)[O-])cc1)c1ccc2cccnc2c1O (stereo not drawn) | -19 | 85* | 0 | 0
O=C(Nc1nccs1)c1ccc(OCc2ccc3ccccc3n2)cc1 | -4 | -21 | 0 | 5.6*
Cc1cccc(-c2ccc(NC(=O)C3CCN(Cc4cnc(C)nc4)CC3)cc2)c1 | 3 | -5 | 0 | 0
COc1ccccc1CC(=O)Nc1cnc2cnc(-c3ccc(F)c(Cl)c3)cn12 | 6 | -5 | 0 | 1.9*
O=C(CSc1nc2ccccc2c(=O)n1Cc1ccc2c(c1)OCO2)NC1CCCC1 | 2 | 3 | -1 | 0
C#CC(C)(O)CCCC(C)CCCC(C)CCCC(C)C (stereo not drawn) | 0 | 4 | 2 | 0
COc1ccc(C2CC(=O)C3=C(C2)NC(C)=C(C(=O)OC(C)C)C3c2ccccc2OC(C)C)cc1 (stereo not drawn) | 8 | -7 | 0 | 2.4*
C=CCn1c(Cl)c(/C=N/NC(=O)OCC)s/c1=N\S(=O)(=O)c1cccs1 | 8 | 45* | 4 | 1
SMILES | MITF primary | TEAD-YAP block | GPR151 ag | FBW7 activator
COc1ccc(-c2nc(C(N)=O)c3[nH]c(=O)n(-c4cccc(Cl)c4)c3n2)cc1O | 7 | 63* | 1 | 0
COc1ccc(C(=O)Nn2c(SCC(=O)N3CCCC3)nc3ccccc3c2=O)cc1 | 3 | 78* | 0 | 0
COc1ccc2c(c1)C(C)=CC(C)(C)N2S(=O)(=O)c1ccc(Cl)cc1 | -2 | 48* | 1 | 0
COc1ccc(C2CC(=O)C3=C(C2)NC(C)=C(C(=O)OC2CCCC2)C3c2cccc(Cl)c2)cc1OC (stereo not drawn) | -8 | 30 | 2 | 0
O=C(O)c1ccc2c(c1)[C@@H]1C=CC[C@@H]1[C@H](c1c(F)cccc1Cl)N2 | 9 | 40* | 0 | 0
O=C(Nc1cc(-c2ccncc2)c[nH]c1=O)C1Cc2c(ccc3ccccc23)O1 (stereo not drawn) | 7 | 33* | -1 | 0
N=c1sccn1CC(=O)c1ccc2c(c1)OCCO2 | -13 | 35* | -7 | 0
